# Assay results as given in PubChem BioAssay (NCI).
# This is part of a sample that, as a whole, favours compounds with a hit. Of some 83,000 tested, about 20% had one in any assay.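 Method: cells in 96-well plates; compound added at one concentration; 48 h incubation; percent growth measured; values under 10 scored active.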 The source made the active and inactive calls.
# Test system: T-47D breast
# Experiment: NCI-60 one-dose screen, 48 h (100 = growth as untreated, 0 = no growth, -100 = all killed)
# Settings: 10 µM unless noted
row,SMILES,growth
1,O=S(=O)(c1ccccc1)N1CCCN(c2nc(-c3ccccc3)nc3nc(-c4ccccc4)oc23)CC1,99.4% (inactive)
2,Clc1ccc(-c2cn3ccsc3n2)c(Cl)c1Cl,31.7% (inactive)
3,O=C(CN1C(=O)/C(=C/c2ccco2)SC1=S)NCCc1c[nH]c2ccc(F)cc12,103% (inactive)
4,COc1cc(C2C3=C(COC3=O)N(CCO)c3cc4c(cc32)OCCO4)cc(OC)c1OC (centres undefined),67.2% (inactive)
5,N/C(=N\c1nc2ccccc2s1)NC(=NC1CCCCC1)NC1CCCCC1,13.2% (inactive)
6,CC(O)c1ncc(/C=C2\SC(=S)N(Cc3ccccc3)C2=O)s1 (centres undefined),42.4% (inactive)
7,COc1ccc2nc3ccccc3c(NCc3ccc(F)cc3)c2c1,36.5% (inactive)
8,COc1cc(-c2cc(-c3ccc(Nc4ncnc5cc(Cl)ccc45)cc3)nc(N3CCN(C)CC3)n2)cc(OC)c1OC,99.3% (inactive)
9,O=C(Nc1cccnc1Nc1ccc(Cl)cc1)c1cn(Cc2ccc(F)cc2)nn1,90.5% (inactive)
10,N#Cc1c(NC(=O)c2cccs2)[n+]([O-])c2ccc(Cl)cc2[n+]1[O-],91.4% (inactive)
11,CCOC(=O)/C=C/c1c(C)[nH]c(=O)[nH]c1=O,102% (inactive)
12,COc1ccc(C2C3=C(COC3=O)N(CCO)c3cc4c(cc32)OCCO4)cc1OC (centres undefined),25.9% (inactive)
13,CN1CCN(c2ccc3c(c2)nc(NNC(=O)c2cnccn2)c2cccn23)CC1,37.9% (inactive)
14,C=CCOC(=O)C1=C(C)NC(=O)NC1c1c(Cl)n(C)c2ccccc12 (centres undefined),92.5% (inactive)
